A selection: hits, their analogues and other compounds. The true share with any hit is near 3.4%.
COUP-TFII inh – NR2F2 transcriptional activity inhibitors, primary screen, cell-based, luciferase reporter, HEK293T, luminescence | COUP transcription factor 2 (Homo sapiens), P24468 | HEK293T NGFI-A luciferase reporter | inhibition, % at 8.6 µM | actives 0.7% (n = 370,000) | AID 686940, 2013;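 active = inhibition above a per-plate cutoff, mean inhibition of test wells between control levels plus 3 SD, cut at about 38% in these data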;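 note: cells cotransfected with COUP-TFII expression vector driving the NGFI-A reporter; 0% = median of COUP-TF2 test wells and 100% = reporter-only cells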
GalR3 antag – GalR3 antagonists in HEK293 cells, primary screen, cell-based, fluorescence readout; HEK293 GalR3-CNG cAMP membrane potential fluorescence; galR3 body fused to GalR1 C-terminus; AID 651719, 2012; actives 0.44% (n = 360,000); inhibition, % at 3 µM; Galanin receptor type 3 (Homo sapiens), O60755;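 active = inhibition above the screen-wide average plus 3 SD, cut at about 13% in these data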;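 note: forskolin and galanin both at EC90 stimulate the cells; cAMP rise reported by CNG channel membrane potential dye signal; 0% = forskolin plus galanin with DMSO and 100% = forskolin alone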
Target sequence (O60755 1-299 limits assumed): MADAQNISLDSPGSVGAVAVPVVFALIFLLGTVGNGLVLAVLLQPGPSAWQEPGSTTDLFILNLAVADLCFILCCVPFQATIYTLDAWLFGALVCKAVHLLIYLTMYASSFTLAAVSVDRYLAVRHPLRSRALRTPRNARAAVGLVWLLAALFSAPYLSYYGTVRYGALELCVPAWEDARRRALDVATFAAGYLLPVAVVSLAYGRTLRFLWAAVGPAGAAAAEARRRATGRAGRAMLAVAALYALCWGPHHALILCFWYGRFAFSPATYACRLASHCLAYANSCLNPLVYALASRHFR
Cardio protect – cardioprotection against H2O2-induced cell death, primary screen, uHTS, H9c2 cells, ATPLite luminescence | H9c2 cardiomyocytes, H2O2 injury protection, 2 h | protection from H2O2 cell death, % at 20 µM | actives 0.63% (n = 360,000);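 active = compounds giving at least 50% protection of heart cells from peroxide-induced death in the single-dose screen, raw or plate-pattern-corrected value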;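 note: 0% = DMSO wells with peroxide and 100% = DMSO wells without peroxide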
SMARCA2 act – SMARCA2 (BRM) function activators, primary screen, cell-based, luminescence, high throughput. actives 1% (n = 370,000). activation, % at 9.1 µM. MG213 cells, MMTV-luciferase reporter, dexamethasone, overnight; in the data active = activation above about 7.8%;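 note: 0% = vehicle wells and 100% = reference activator wells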
Gli-Sufu block – Gli-Sufu pathway antagonists, primary screen, luciferase luminescence, Sufu-KO-LIGHT cells, uHTS; Sufu-KO-LIGHT fibroblasts, Gli luciferase reporter luminescence; inhibition, % at 5 µM; actives 0.74% (n = 340,000);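 active = inhibition above about 55%, limit read from the data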;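 note: 0% = DMSO-treated cells and 100% = wells with medium but no cells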
GAA850 FXN act – FXN promoter activators, primary screen, cell-based, luciferase luminescence, HEK293 lucGAA850; actives 0.56% (n = 360,000); AID 540364, 2011; HEK293 lucGAA850 FXN promoter luciferase reporter, 24 h; percent of 10 µM SAHA response; activation, % at 6 µM;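 active = activation above the average of all compounds screened plus 3 SD, cutoff fixed separately per campaign, cut at about 7.5% in these data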;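 note: 0% = DMSO wells and 100% = 10 µM SAHA wells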
Gli-Sufu confirm – Gli-SUFU pathway antagonists, confirmation, single concentration, luciferase luminescence, Sufu-KO-LIGHT cells. AID 602428, 2012. shares compounds with Gli-Sufu block. Gli luciferase reporter. inhibition, % at 5 µM. actives 40% (n = 2,500);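 active = mean inhibition at 5 µM reaching about 45%, limit read from the data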;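 note: plate controls were DMSO-treated cells for no effect and wells lacking cells for full effect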
SufuKO cytotox – cytotoxicity in Sufu-KO-LIGHT cells, confirmation, cytotoxicity control for Gli-SUFU antagonist project, cell-based, ATP luminescence, single concentration. actives 32% (n = 2,500). cytotoxicity, % at 5 µM. AID 651994, 2013. shares compounds with Gli-Sufu block;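 active = mean cytotoxicity at 5 µM above about 25%, limit read from the data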;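 note: cells exposed to compound overnight for roughly 16 to 18 hours; plate controls were DMSO wells with cells for no effect and medium without cells for full effect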
Wnt3a cs – Wnt3a reporter signal inhibition, confirmation, counter-screen for Gli-SUFU antagonist project, Wnt-LIGHT cells, luminescence, single concentration; actives 20% (n = 2,500); Wnt3a-driven luciferase reporter; inhibition, % at 6.25 µM; shares compounds with Gli-Sufu block;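 active = mean inhibition above about 25%, limit read from the data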
* marks the source's active call; other numbers are inactive results.

`O=C(NCc1ccc2c(c1)OCO2)c1nc(Cn2cc([N+](=O)[O-])cn2)no1` gave COUP-TFII inh 2.0, GalR3 antag -8.4, Cardio protect 1.1, SMARCA2 act -4.1, Gli-Sufu block 53.7, GAA850 FXN act 1.6, Gli-Sufu confirm 11.2, SufuKO cytotox -10.1 and Wnt3a cs -2.6.
Screening O=c1c2ccccc2nc(/C=C/c2cccc([N+](=O)[O-])c2)n1CCO returned COUP-TFII inh -14.9, GalR3 antag -5.4, Cardio protect 2.8, SMARCA2 act 3.4, Gli-Sufu block 19.1 and GAA850 FXN act 1.1.
For O=C(O)CCc1ccc(S(=O)(=O)NCCc2ccccc2)cc1 the results were COUP-TFII inh 3.0, GalR3 antag -2.9, Cardio protect -1.9, SMARCA2 act -0.1, Gli-Sufu block -0.2 and GAA850 FXN act 0.3.
`CC(C)(C)C(C(=O)NCc1ccccc1)N1CCN(CCN2CCOCC2)CC1` (centres undefined) gave COUP-TFII inh -2.5, GalR3 antag -0.6 and SMARCA2 act -1.4.
For O=C(c1ccccc1)N1CCN(CC#Cc2ccccc2)CC1 the results were COUP-TFII inh -22.2, GalR3 antag -3.5, Cardio protect -1.5, SMARCA2 act 5.1, Gli-Sufu block 98.5*, GAA850 FXN act 1.9, Gli-Sufu confirm -6.0, SufuKO cytotox 15.9 and Wnt3a cs -37.6.
`COc1ccc(CNc2ncnc3c2[nH]c2cc(OC)c(OC)cc23)cc1` gave COUP-TFII inh -24.9, GalR3 antag 0.1, Cardio protect 9.0, SMARCA2 act -3.0, Gli-Sufu block 3.9 and GAA850 FXN act 0.4.
CN(/N=C\c1ccc(O)c(O)c1)c1nc(-c2ccccc2)cc(-c2ccccc2)n1 was read as COUP-TFII inh 2.9, GalR3 antag -4.8, Cardio protect 0.1, SMARCA2 act 1.8, Gli-Sufu block 90.5*, GAA850 FXN act 4.4, Gli-Sufu confirm 81.5*, SufuKO cytotox 25.6* and Wnt3a cs 88.6*.
Screening CC(=NNc1nc2ccccc2s1)c1ccncn1 returned COUP-TFII inh -10.2, GalR3 antag -2.5, Cardio protect 16.6, SMARCA2 act -4.4, Gli-Sufu block 52.3, GAA850 FXN act -15.0, Gli-Sufu confirm 71.0*, SufuKO cytotox 41.9* and Wnt3a cs 21.2.
`O=C(OCc1cccc(Cl)c1)c1cc(S(=O)(=O)N2CCCCC2)ccc1N1CCOCC1` gave COUP-TFII inh 2.5, GalR3 antag -6.1, Cardio protect -8.9, SMARCA2 act 1.3, Gli-Sufu block 27.3 and GAA850 FXN act 1.1.
For O=C(CN1C(=O)c2cccnc2Oc2ccc(Cl)cc21)NC1CCCC1 the results were COUP-TFII inh -7.5, GalR3 antag -5.7, Cardio protect -0.8, SMARCA2 act 0.9, Gli-Sufu block -7.7 and GAA850 FXN act 0.6.
Screening COCCNc1nc2c(c(=O)n(C)c(=O)n2C)n1Cc1cccc(C)c1 returned COUP-TFII inh 20.9, GalR3 antag -3.6, Cardio protect -12.5, SMARCA2 act 0.2, Gli-Sufu block 61.4*, GAA850 FXN act -0.7, Gli-Sufu confirm 62.6*, SufuKO cytotox 25.1* and Wnt3a cs 24.2.

Source: PubChem
